Among the data in PubChem BioAssay AID743167 (National Center for Advancing Translational Sciences (NCATS), 2013) are Potency values, retold here.

SMILES strings stand for the structures. Several values for one entry are separate records, joined by “and”; a condition that tells them apart may be missing. Equal entries are not always repeated. Records with an inconclusive call do not appear. Activity calls are given as the source filed them. Calls come from the whole dose curve; as a rule, active = well fitted activation curve with a large enough effect; inconclusive = small, poorly fitted or top-dose-only effect; inactive = flat fitted curve, though single readings scatter.

A short description of this assay: Extended Characterization of HPGD Inhibitors: PGE2 Assay in A549 Cells. The conditions noted are these: PGE2 HTRF level, 16 h. From the text:
The central role of HPGD is to inactivate prostaglandins such as prostaglandin E2 (PGE2) or prostaglandin D2 (PGD2). These prostaglandins are involved in a number of processes, including inflammation, differentiation, and cellular signaling, which makes HPGD an important target for pharmacological intervention. A number of prostaglandins of particular biological interest have been identified as substrates of HPGD. […] Over-production of PGE2 has been reported to promote tumor-associated neovascularization, cell proliferation, and tumor growth. […] In this orthogonal assay, we set out to measure if compounds were able to increase PGE2 production NIH Chemical Genomics Center [NCGC] NIH Molecular Libraries Probe Centers Network [MLPCN] MLPCN Grant: MH084681 Assay Submitter (PI): Structural Genomics Consortium
A549 cells, LNCaP cells or media were dispensed in 384-well plates (ProxiPlate-384 Plus, PerkinElmer, Shelton, CT) at 5,000 cells/9.9 uL/well using a CappAero384 multichannel pipette (Odense, Denmark). Separately on the plate, 10 uL of PGE2 calibration standards at a starting assay concentration of 5,000 pg/mL (1:2 dilution, 12-points, n = 1, prepared in media, Cisbio, Bedford, MA) were dispensed. Compounds (100 nL, final concentration range from 41.9 nM to 100 uM) were transferred using an ATS Acoustic Liquid Dispenser (EDC Biosystems, Fremont, CA). After being mixed using an automated liquid handler (CyBio, Jena, Germany), samples were incubated (37 deg C, 5% CO2, under a humidified atmosphere) for 16 hours. PGE2 labeled conjugates were added to each well, first 5 uL of PGE2-d2, followed by 5 uL of anti-PGE2-cryptate, centrifuged (1,500 rpm, 15 sec) and incubated (RT, protected from light) for 5 hours. Time-resolved fluorescence intensity (320 nm excitation, 615 and 665 nm emission) was measured using an Envision plate reader (PerkinElmer). Data was expressed as the ratio of 665 nm/615 nm emissions. Concentration (pg/mL) of samples were calculated from a 4-parameter logistic calibration curves of the PGE2 standards.
In the case of `Cc1cc(-c2nnc3n2CCCCC3)c(C)n1-c1ccc(C(C)(C)C)cc1`, the Potency is 8.33 µM (active) and 13.2 µM (active).
Turning to `Cc1cc(-c2nnc3n2CCCCC3)c(C)n1-c1cccnc1`, the Potency is 1.87 µM (active).
In the case of `COC(=O)[C@]12CCC(C)(C)C[C@H]1[C@H]1C(=O)C=C3[C@@]4(C)C=C(C#N)C(=O)C(C)(C)[C@@H]4CC[C@@]3(C)[C@]1(C)CC2`, the Potency is 16.6 µM (active).
Regarding `Cc1cccc(-n2cnc3cc(C(=O)N4CCCC(C)C4)ccc32)c1` (centres undefined), the Potency is 9.35 µM (active).
